This passage reports outcome and AC50 results from PubChem BioAssay (EPA / NIEHS).

Results filed as inconclusive are left out. Activity calls are given as the source filed them. The calls were made as follows, unless noted: active = hit-call score of the fitted dose curve at least 0.9, where 1 is the maximum; inactive = score below 0.9.

The nature of experiment [1]: ATG_Hpa5_TRANS: Attagene TRANS-FACTORIAL HepG2 Assay for human GAL4-Hpa5 Hepatocyte Transcription Factor Basal Promoter (AID 2282975; active = hit-call score of the fitted dose curve at least 0.9, where 1 is the maximum;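 also: hits are increases in reporter mRNA over DMSO baseline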). Particulars: HepG2 Attagene GAL4-Hpa5 transcription reporter. The gist of the method: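 Gain-of-signal versus DMSO is fitted for reporter mRNA quantified by RT-PCR and capillary electrophoresis after 24 h exposure. This endpoint is an internal background marker in transiently transfected HepG2 cells carrying GAL4-UAS reporter units.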

Experiment [2] has as its target Glucocorticoid receptor (Homo sapiens) (UniProt P04150). Kind of experiment: ATG_GR_TRANS: Attagene TRANS-FACTORIAL HepG2 Assay for human Glucocorticoid Receptor (GR) (AID 2282978; active = hit-call score of the fitted dose curve at least 0.9, where 1 is the maximum;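 also: activators score as hits since higher reporter transcript over DMSO is fitted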). Particulars: HepG2 Attagene TRANS GR reporter, mRNA transcription. The gist of the method: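 In this trans-factorial format, exogenous NR-GAL4 chimeric proteins in transfected HepG2 cells regulate GAL4-UAS reporter transcription. After 24 h treatment, reporter mRNA induction relative to DMSO is read by RT-PCR and capillary electrophoresis.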

The target in experiment [3] is Oxysterols receptor LXR-beta (Homo sapiens) (UniProt P55055). Kind of experiment: ATG_LXRb_TRANS: Attagene TRANS-FACTORIAL HepG2 Assay for human Liver X Receptor beta (LXRb) (AID 2282981; active = hit-call score of the fitted dose curve at least 0.9, where 1 is the maximum). Conditions: HepG2 Attagene TRANS GAL4-LXRb reporter, mRNA. A digest of the protocol: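 Readout: fluorescent reporter mRNA fragments resolved by capillary electrophoresis after RT-PCR. System: transiently transfected human HepG2, exogenous LXRb-Gal4 chimera driving GAL4-UAS reporter, 24 h dosing. Activity fitted upward against DMSO baseline.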
Chain of Oxysterols receptor LXR-beta (Homo sapiens) (P55055 whole entry, looked up, the tested form may be a part): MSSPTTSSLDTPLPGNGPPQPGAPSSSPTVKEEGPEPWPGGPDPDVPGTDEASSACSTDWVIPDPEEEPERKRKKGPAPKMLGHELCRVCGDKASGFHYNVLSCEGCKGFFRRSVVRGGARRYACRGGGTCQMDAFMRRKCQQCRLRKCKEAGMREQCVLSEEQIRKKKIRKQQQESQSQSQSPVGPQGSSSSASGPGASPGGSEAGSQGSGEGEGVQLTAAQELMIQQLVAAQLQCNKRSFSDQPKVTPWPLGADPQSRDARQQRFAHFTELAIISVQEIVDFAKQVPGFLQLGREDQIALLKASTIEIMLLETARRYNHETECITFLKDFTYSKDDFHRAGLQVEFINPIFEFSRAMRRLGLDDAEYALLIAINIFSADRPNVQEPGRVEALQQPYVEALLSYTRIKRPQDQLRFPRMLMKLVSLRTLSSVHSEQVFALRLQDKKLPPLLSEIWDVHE

Experiment [4] concerns the target Hepatocyte nuclear factor 4-alpha (Homo sapiens) (UniProt P41235). Kind of experiment: ATG_HNF4a_TRANS: Attagene TRANS-FACTORIAL HepG2 Assay for human Hepatocyte Nuclear Factor 4 alpha (HNF4a) (AID 2282982; active = hit-call score of the fitted dose curve at least 0.9, where 1 is the maximum). Particulars: HepG2 HNF4a transactivation reporter, mRNA readout. The gist of the method:
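Transient MRTU transfection of HepG2, 24 h dosing. Readout: reporter mRNA via RT-PCR + capillary electrophoresis, fluorescence; activity fit upward relative to DMSO control.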

In experiment [5] the target is Nuclear receptor subfamily 4 group A member 2 (Homo sapiens) (UniProt P43354). Kind of experiment: ATG_NURR1_TRANS: Attagene TRANS-FACTORIAL HepG2 Assay for human Nuclear Receptor Related Protein 1 (NURR1) (AID 2282985; active = hit-call score of the fitted dose curve at least 0.9, where 1 is the maximum). Conditions: HepG2 Attagene TRANS reporter, mRNA readout. A digest of the protocol:
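Read-out: reporter mRNA induction by RT-PCR plus capillary electrophoresis with fluorescence detection, after 24 h dosing of transfected HepG2 cells. Exogenous NR-Gal4 chimera activity drives GAL4-UAS reporter; activity fitted upward versus DMSO.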

The target in experiment [6] is Transcriptional activator Myb (Homo sapiens) (UniProt P10242). Kind of experiment: ATG_Myb_CIS: Attagene CIS-FACTORIAL HepG2 Assay for human Myeloblastosis (Myb) Proto-Oncogene Transcription Factor (AID 2282986). Particulars: HepG2 Attagene CIS-FACTORIAL Myb reporter transcription; actives raise or lower the signal. A digest of the protocol:
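Steps: transfect HepG2 with cis-regulated reporter units; dose with chemical for 24 h; isolate RNA, reverse-transcribe, PCR-amplify and FAM-label reporter sequences; digest with HpaI; resolve by capillary electrophoresis. Activity fitted in both directions relative to DMSO.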

The target of experiment [7] is Nuclear respiratory factor 1 (Homo sapiens) (UniProt Q16656). Kind of experiment: ATG_NRF1_CIS: Attagene CIS-FACTORIAL HepG2 Assay for human Nuclear Respiratory Factor 1 (NRF1) Orphan Gene (AID 2282987). Particulars: HepG2 NRF1 cis-element reporter, Attagene multiplex; actives raise or lower the signal. A digest of the protocol:
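Fluorescence intensity of labelled reporter cDNA fragments, resolved by capillary electrophoresis, served as readout for NRF1 cis-element activity. Transiently transfected HepG2 cells were dosed for 24 hours; activity in either direction was fitted against DMSO negative control.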

Experiment [8] can be described thus: ATG_NFI_CIS: Attagene CIS-FACTORIAL HepG2 Assay for human Nuclear Factor I (NFI) (AID 2282989). Conditions: HepG2 cis-regulatory reporter, NFI response element transcription; actives raise or lower the signal. A digest of the protocol: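 Reporter transcripts were measured by RT-PCR with fluorescent primer extension and capillary electrophoresis 24 h post-treatment. HepG2 cells carried transiently transfected cis-regulated reporter constructs reporting endogenous factor activity; gain or loss fitted against DMSO baseline.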

The target of experiment [9] is Myc proto-oncogene protein (Homo sapiens) (UniProt P01106). Kind of experiment: ATG_Myc_CIS: Attagene CIS-FACTORIAL HepG2 Assay for human Myelocytomatosis (Myc) Proto-Oncogene Transcription Factor (AID 2282990). Conditions: HepG2, Attagene cis-reporter transcription factor activity; actives raise or lower the signal. The gist of the method:
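Transiently transfected HepG2 cells bearing cis-promoter reporter units for endogenous transcription factors; 24 h exposure. Reporter mRNA measured by RT-PCR, 6-FAM primer extension, HpaI cut and capillary electrophoresis; bidirectional fit relative to DMSO.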

A short description of experiment [10]: ATG_NF_kB_CIS: Attagene CIS-FACTORIAL HepG2 Assay for human Nuclear Factor Kappa B (NF-kB) (AID 2282991). Particulars: HepG2 Attagene cis-factorial NF-kB reporter mRNA; actives raise or lower the signal. The gist of the method: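 Endogenous transcription factor activity in HepG2 was captured via cis-regulated reporter constructs; after 24 h dosing, reporter mRNA was reverse-transcribed, amplified, fluorescently labelled and sized by capillary electrophoresis, with activity fitted bidirectionally relative to DMSO.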

Experiment [11] in a line: ATG_NRF2_ARE_CIS: Attagene CIS-FACTORIAL HepG2 Assay for human Nuclear Factor Erythroid 2 Related Factor 2 (NFR2) response to Antioxidant Response Elements (ARE) (AID 2282992).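 As to AC50: reporter mRNA level measured by RT-PCR and capillary electrophoresis fluorescence.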 Conditions: HepG2 Attagene ARE/NRF2 reporter, transcription factor activity; actives raise or lower the signal. The gist of the method:
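Fluorescence intensity of reporter-specific cDNA fragments, separated by capillary electrophoresis, reflects mRNA induction in transfected HepG2 cells at 24 h. Activity is fitted bidirectionally, DMSO serving as baseline.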

Experiment [12] in a line: ATG_Oct_MLP_CIS: Attagene CIS-FACTORIAL HepG2 Assay for human Octamer-Binding Transcription Factor (Oct) (AID 2282993). Particulars: HepG2 Attagene cis-factorial Oct reporter, mRNA; actives raise or lower the signal. The gist of the method: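 Readout is reporter transcript level from RT-PCR with fluorescent primer extension and capillary electrophoresis, fitted in both directions against DMSO. Transfected HepG2 reporter units report endogenous factor activity after 24 h dosing.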

Experiment [13] concerns the target Cellular tumor antigen p53 (Homo sapiens) (UniProt P04637). Kind of experiment: ATG_p53_CIS: Attagene CIS-FACTORIAL HepG2 Assay for human p53 Transcription Factor (AID 2282994). Particulars: HepG2 p53 cis-element reporter, Attagene mRNA; actives raise or lower the signal. The gist of the method:
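Transiently transfected HepG2 (multiple cis reporter transcription units); exposure 24 h; reporter RNA via RT-PCR, 6-FAM extension, 2 h HpaI digest at 37 C, CE detection; DMSO baseline.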

Experiment [14] in a line: BSK_3C_TissueFactor: BioMAP Diversity Plus: 3C Assay for Tissue Factor Biomarker Activity (AID 2282997). Particulars: BioMAP 3C HUVEC, tissue factor biomarker readout; actives raise or lower the signal. A digest of the protocol:
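Cells used were primary human umbilical vein endothelial cells. They were dosed with chemical, and after 24 h Tissue Factor was quantified by ELISA. Curves were fitted bidirectionally with DMSO as baseline.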

Experiment [15] in a line: BSK_3C_uPAR: BioMAP Diversity Plus: 3C Assay for Urokinase-type plasminogen activator receptor (uPAR) Biomarker Activity (AID 2282998). Conditions: BioMAP 3C HUVEC, uPAR biomarker ELISA; actives raise or lower the signal. A digest of the protocol: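 Cell-surface uPAR on HUVEC (3C system) read by ELISA at 24 h post-treatment, with DMSO as baseline and fitting in both directions. Parallel cultures stained with SRB to flag overt cytotoxicity.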

Experiment [16] in a line: BSK_3C_VCAM1: BioMAP Diversity Plus: 3C Assay for Vascular cell adhesion molecule 1 (VCAM1) Biomarker Activity (AID 2282999). Conditions: BioMAP 3C HUVEC, VCAM1 ELISA, cytokine-stimulated; actives raise or lower the signal. The gist of the method: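 HUVEC primary cells, 24 h compound exposure; VCAM-1 by ELISA; gain/loss of signal fitted bidirectionally vs DMSO baseline.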

Experiment [17] has as its target Oxysterols receptor LXR-alpha (Homo sapiens) (UniProt Q13133). Kind of experiment: ATG_LXRa_TRANS: Attagene TRANS-FACTORIAL HepG2 Assay for human Liver X Receptor alpha (LXRa) (AID 2282980; active = hit-call score of the fitted dose curve at least 0.9, where 1 is the maximum). Conditions: HepG2 Attagene TRANS reporter, LXRa transactivation. A digest of the protocol: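 Transient HepG2 transfectants, 24 h dosing, RT-PCR/CE mRNA reporter quantitation; gain-of-signal vs DMSO.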

Experiment [18] can be described thus: ATG_M_32_TRANS: Attagene TRANS-FACTORIAL HepG2 Assay for M32 Transcription Factor (Internal Marker) (AID 2282984; active = hit-call score of the fitted dose curve at least 0.9, where 1 is the maximum;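 also: transcript level of a background control reporter unit measured by RT-PCR and capillary electrophoresis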). Conditions: HepG2 Attagene TRANS M32 internal marker reporter. The gist of the method:
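Read-out: fluorescent reporter cDNA fragments resolved by capillary electrophoresis after RT-PCR of total RNA. Transfected HepG2 cells were exposed to chemical for 24 h. Activity scored in the positive direction relative to DMSO.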

The target of experiment [19] is Bile acid receptor (Homo sapiens) (UniProt Q96RI1). Kind of experiment: ATG_FXR_TRANS: Attagene TRANS-FACTORIAL HepG2 Assay for Farnesoid X Receptor (FXR) (AID 2282979; active = hit-call score of the fitted dose curve at least 0.9, where 1 is the maximum;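 also: hits raise reporter mRNA above DMSO so AC50 marks FXR activation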). Particulars: HepG2 Attagene TRANS FXR-GAL4 reporter transcription. The gist of the method: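 Chimeric FXR-GAL4 activity in transiently transfected human HepG2 liver cells is scored as induction of reporter mRNA after 24 h of dosing. Detection uses RT-PCR with fluorescent labelling and capillary electrophoresis, with DMSO serving as baseline.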

A short description of experiment [20]: ATG_GAL4_TRANS: Attagene TRANS-FACTORIAL HepG2 Assay for GAL4 (Internal Marker) (AID 2282976; active = hit-call score of the fitted dose curve at least 0.9, where 1 is the maximum). Particulars: HepG2 Attagene TRANS GAL4 internal marker reporter. A digest of the protocol: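 Fluorescence from capillary electrophoresis of labelled RT-PCR products quantifies reporter mRNA induction after 24 h dosing of HepG2 cells carrying transfected GAL4-UAS reporter transcription units. Vehicle DMSO serves as baseline.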

Chain of Transcriptional activator Myb (Homo sapiens) (P10242 whole entry, looked up): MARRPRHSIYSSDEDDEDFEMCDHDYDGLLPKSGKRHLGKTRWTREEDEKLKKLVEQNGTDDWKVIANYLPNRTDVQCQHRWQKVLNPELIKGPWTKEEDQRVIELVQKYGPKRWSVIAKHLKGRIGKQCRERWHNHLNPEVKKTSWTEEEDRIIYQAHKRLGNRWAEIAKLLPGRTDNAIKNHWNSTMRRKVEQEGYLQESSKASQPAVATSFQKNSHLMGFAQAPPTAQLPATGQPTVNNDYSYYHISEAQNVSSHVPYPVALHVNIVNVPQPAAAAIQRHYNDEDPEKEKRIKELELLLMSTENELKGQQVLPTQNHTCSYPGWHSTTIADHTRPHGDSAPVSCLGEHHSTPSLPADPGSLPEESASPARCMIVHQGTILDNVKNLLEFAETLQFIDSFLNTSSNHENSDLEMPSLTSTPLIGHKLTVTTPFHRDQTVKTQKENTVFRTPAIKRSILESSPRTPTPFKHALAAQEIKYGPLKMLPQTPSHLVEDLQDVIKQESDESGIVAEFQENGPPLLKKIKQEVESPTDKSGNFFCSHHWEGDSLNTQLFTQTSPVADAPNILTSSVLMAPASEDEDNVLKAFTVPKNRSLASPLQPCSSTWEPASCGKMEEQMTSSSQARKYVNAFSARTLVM
Chain of Nuclear respiratory factor 1 (Homo sapiens) (Q16656 whole entry, looked up, the tested form may be a part): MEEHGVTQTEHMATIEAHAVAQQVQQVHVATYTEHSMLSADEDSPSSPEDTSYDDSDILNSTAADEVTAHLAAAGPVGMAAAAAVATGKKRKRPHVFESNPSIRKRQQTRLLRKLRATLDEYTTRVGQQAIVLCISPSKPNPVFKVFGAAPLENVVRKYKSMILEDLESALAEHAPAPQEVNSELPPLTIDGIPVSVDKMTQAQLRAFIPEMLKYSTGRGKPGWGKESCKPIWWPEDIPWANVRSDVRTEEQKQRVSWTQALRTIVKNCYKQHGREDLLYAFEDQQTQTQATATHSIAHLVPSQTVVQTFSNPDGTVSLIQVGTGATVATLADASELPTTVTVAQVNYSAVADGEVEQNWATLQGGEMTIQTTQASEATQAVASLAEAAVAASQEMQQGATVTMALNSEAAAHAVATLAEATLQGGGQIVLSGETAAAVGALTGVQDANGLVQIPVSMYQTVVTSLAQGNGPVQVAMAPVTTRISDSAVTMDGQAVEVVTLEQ
Chain of Nuclear receptor subfamily 4 group A member 2 (Homo sapiens) (P43354 whole entry, looked up, the tested form may be a part): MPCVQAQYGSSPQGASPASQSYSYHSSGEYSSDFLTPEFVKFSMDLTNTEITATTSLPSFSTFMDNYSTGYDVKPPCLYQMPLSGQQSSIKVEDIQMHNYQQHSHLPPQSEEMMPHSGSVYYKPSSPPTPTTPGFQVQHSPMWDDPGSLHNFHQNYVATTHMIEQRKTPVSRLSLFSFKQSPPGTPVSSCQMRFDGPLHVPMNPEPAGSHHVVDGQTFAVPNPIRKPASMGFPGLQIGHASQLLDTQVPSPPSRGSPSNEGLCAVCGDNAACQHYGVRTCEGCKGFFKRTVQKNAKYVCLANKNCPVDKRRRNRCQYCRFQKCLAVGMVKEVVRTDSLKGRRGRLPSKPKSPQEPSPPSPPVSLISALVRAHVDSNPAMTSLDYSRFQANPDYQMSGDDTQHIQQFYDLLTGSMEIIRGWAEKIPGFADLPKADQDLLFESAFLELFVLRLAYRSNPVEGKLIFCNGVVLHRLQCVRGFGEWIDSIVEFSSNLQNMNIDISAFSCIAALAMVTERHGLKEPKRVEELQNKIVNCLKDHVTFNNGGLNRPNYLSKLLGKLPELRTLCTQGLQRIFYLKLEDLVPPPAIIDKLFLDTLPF
Chain of Hepatocyte nuclear factor 4-alpha (Homo sapiens) (P41235 whole entry, looked up): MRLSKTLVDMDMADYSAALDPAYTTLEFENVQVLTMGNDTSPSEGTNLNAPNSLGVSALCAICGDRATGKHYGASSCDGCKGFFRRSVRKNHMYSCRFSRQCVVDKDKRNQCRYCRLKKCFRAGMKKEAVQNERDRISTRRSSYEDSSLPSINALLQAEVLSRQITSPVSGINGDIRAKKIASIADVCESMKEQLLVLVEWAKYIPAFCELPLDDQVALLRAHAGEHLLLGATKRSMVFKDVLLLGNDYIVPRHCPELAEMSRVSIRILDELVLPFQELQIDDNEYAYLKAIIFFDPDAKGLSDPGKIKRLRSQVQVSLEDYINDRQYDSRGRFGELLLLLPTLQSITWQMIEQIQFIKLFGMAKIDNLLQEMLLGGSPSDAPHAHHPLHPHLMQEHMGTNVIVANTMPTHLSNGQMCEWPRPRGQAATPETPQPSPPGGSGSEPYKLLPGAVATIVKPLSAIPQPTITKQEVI
Chain of Cellular tumor antigen p53 (Homo sapiens) (P04637 whole entry, looked up): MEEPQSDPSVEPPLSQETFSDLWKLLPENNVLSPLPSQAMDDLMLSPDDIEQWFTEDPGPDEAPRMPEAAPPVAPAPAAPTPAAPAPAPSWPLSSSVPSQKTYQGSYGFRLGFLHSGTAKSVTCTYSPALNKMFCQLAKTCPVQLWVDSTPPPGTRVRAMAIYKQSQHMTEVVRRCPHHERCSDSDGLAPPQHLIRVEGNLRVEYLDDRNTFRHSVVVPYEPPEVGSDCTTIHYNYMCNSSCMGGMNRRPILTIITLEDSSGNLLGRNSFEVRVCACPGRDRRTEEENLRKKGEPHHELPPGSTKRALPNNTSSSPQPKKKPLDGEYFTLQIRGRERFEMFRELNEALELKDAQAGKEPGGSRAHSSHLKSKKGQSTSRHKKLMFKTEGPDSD
Chain of Glucocorticoid receptor (Homo sapiens) (P04150 whole entry, looked up, the tested form may be a part): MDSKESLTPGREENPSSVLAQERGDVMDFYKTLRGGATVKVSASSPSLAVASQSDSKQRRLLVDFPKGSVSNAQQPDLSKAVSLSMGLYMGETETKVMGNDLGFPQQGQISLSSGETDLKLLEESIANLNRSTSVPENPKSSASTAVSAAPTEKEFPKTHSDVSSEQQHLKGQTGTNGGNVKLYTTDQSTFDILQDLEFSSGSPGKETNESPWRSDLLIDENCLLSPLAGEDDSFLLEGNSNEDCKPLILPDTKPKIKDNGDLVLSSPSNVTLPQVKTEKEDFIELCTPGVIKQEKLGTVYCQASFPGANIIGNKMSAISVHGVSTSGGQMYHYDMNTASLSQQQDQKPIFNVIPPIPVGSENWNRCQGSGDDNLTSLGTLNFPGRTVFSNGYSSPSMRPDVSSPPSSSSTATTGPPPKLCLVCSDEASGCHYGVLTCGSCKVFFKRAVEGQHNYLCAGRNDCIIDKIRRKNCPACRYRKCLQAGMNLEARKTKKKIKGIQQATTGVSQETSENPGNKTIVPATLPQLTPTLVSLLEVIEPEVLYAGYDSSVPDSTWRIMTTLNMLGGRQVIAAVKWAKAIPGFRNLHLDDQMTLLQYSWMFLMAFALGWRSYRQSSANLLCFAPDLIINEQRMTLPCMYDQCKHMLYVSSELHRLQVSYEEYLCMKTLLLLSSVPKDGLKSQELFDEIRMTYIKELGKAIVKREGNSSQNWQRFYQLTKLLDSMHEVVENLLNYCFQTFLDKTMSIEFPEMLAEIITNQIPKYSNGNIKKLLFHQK
Chain of Myc proto-oncogene protein (Homo sapiens) (P01106 whole entry, looked up): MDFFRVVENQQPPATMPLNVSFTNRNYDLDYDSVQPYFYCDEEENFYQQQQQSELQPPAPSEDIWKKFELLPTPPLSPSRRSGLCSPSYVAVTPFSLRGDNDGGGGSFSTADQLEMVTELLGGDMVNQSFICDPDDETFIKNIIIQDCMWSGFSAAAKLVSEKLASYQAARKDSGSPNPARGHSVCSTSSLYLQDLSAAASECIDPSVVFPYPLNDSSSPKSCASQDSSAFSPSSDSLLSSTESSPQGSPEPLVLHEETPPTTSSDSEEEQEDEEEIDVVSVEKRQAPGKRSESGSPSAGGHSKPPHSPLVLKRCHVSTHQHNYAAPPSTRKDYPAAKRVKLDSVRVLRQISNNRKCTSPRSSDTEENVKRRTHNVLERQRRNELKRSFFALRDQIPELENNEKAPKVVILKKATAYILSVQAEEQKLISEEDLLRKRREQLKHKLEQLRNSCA
Chain of Oxysterols receptor LXR-alpha (Homo sapiens) (Q13133 whole entry, looked up): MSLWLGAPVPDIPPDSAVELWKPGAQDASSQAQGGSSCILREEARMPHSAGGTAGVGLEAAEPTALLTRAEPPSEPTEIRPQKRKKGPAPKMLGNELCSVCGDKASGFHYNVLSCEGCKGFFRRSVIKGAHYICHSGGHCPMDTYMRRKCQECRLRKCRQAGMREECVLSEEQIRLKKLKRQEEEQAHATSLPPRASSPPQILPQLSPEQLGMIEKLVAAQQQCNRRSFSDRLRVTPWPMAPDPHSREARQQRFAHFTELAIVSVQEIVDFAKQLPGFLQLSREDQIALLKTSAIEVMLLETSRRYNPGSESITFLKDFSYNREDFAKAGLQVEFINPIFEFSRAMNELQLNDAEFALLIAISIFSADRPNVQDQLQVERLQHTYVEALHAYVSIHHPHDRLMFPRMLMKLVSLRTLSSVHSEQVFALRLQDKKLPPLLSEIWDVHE

Regarding `O=C(Nc1ccccc1-c1ccc(Cl)cc1)c1cccnc1Cl`, the call in [1], in [2], in experiment [3], in [4], in [5] and in experiment [6] was inactive. Also, the compound was classed as inactive in experiment [7], in [8], in [9], in [10], in experiment [13] and in experiment [14]. For the same compound, the outcome in experiment [15] and in experiment [16] was inactive. Also, the AC50 in experiment [11] is 8.77 µM (active); in experiment [12], 7.03 µM (active).
Turning to `CS(=O)(=O)c1cc(C(F)(F)F)ccc1C(=O)c1cnoc1C1CC1`, the call in [1], in [2], in [17], in experiment [3], in experiment [18] and in experiment [6] was inactive. Further, the compound was called inactive in experiment [7], in experiment [8], in experiment [9], in [10], in [13] and in experiment [14]. Moreover, the outcome in experiment [15] and in experiment [16] was inactive. The figures for the AC50 in experiment [11] and in experiment [12] were 19.1 µM (active) and 50 µM (active), respectively.
As to `COc1cc(OC)nc(NC(=O)NS(=O)(=O)c2ncccc2OCC(F)(F)F)n1`, the outcome in [1], in experiment [2], in experiment [19], in [17], in experiment [3] and in experiment [5] was inactive. Also, the compound was called inactive in experiment [6], in [7], in experiment [8], in experiment [9], in experiment [10] and in experiment [11]. Further, the result in [12], in experiment [13], in experiment [14], in experiment [15] and in experiment [16] was inactive.
In the case of `N#Cc1c[nH]cc1-c1cccc2c1OC(F)(F)O2`, the result in experiment [1], in experiment [20], in experiment [2], in experiment [17], in experiment [3] and in experiment [4] was inactive. The call in experiment [6], in experiment [7], in experiment [8], in [9], in experiment [10] and in experiment [13] was inactive. Also, the result in experiment [14] and in experiment [16] was inactive. The AC50 in [5] was 7.82 µM (active); in [11] it was 13.2 µM (active); in [12] it was 13.9 µM (active); in [15], 12.8 µM (active).
As to `Nc1c(Cl)c(Cl)nc(C(=O)O)c1Cl`, the result in experiment [1], in experiment [2], in [3], in experiment [4], in experiment [18] and in [5] was inactive. Moreover, the outcome in [6], in [7], in experiment [8], in [9], in experiment [10] and in [12] was inactive. Besides, the compound was classed as inactive in experiment [13], in experiment [14], in experiment [15] and in [16]. For the same compound, the AC50 in [11] was 50 µM (active).
For `COC(=O)NC(=S)Nc1ccccc1NC(=S)NC(=O)OC`, the result in experiment [1], in [2], in [17], in experiment [3], in experiment [4] and in experiment [5] was inactive. Further, the result in experiment [6], in experiment [7], in [8], in experiment [9], in experiment [10] and in [13] was inactive. For the same compound, the outcome in experiment [14], in experiment [15] and in experiment [16] was inactive. For the same compound, the AC50 in [11] is 11.6 µM (active); in experiment [12], 30.8 µM (active).
`N#Cc1c(Cl)cccc1Cl`: the outcome in [1], in experiment [2], in [17], in experiment [3], in [6] and in experiment [7] was inactive. The compound was called inactive in experiment [8], in experiment [9], in [10], in experiment [12], in [13] and in [14]. In addition, the result in experiment [15] and in [16] was inactive. The AC50 in experiment [11] is 13.7 µM (active).
